High-throughput results (PubChem)
The entries come from a sample that favours hits as a whole.
RBX1-CUL1 inh – blocks human RBX1-Cullin-1 di-ubiquitin formation; inhibition, % at 10 µM; in vitro K48 di-Ub FRET, acceptor:donor ratio, 45 min; 140,000 compounds, 0.6% hits; AID 1347404; in the data active means inhibition above about 25%
Target sequence (P62877 whole entry, looked up): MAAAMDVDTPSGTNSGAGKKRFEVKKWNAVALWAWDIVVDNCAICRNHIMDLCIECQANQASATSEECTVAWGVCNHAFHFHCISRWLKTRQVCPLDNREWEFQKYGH
Target sequence (Q13616 whole entry, looked up): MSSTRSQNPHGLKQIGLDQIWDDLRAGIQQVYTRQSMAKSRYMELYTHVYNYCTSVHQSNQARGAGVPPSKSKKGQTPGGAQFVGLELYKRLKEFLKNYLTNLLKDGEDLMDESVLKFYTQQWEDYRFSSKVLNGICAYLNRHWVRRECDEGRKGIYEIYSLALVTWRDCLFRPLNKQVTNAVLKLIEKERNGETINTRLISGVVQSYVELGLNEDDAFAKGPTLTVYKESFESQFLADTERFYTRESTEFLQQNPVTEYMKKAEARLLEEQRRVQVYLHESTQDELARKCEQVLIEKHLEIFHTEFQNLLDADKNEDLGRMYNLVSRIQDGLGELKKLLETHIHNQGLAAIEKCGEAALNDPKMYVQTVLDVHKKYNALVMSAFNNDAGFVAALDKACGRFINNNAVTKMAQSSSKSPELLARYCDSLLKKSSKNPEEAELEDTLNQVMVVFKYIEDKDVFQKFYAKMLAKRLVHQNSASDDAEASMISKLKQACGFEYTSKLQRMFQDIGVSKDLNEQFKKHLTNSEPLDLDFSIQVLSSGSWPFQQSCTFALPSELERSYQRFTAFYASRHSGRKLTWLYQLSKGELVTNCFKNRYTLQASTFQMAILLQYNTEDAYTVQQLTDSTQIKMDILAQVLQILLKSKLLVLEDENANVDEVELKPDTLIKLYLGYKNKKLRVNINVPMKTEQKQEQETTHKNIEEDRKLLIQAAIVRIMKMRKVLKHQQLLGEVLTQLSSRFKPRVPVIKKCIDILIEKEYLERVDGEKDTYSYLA
Of the large screens only hits and unclear results are named; the others gave an inactive call.

O=C1NC(=S)NC(=O)C1=Cc1ccc(-c2ccccc2Cl)o1	none
CCCCCCCc1nn2c(N)c(C=C3C=C(Cl)C(=O)C(Cl)=C3)c(=O)nc2s1	RBX1-CUL1 inh 95
O=C(CC(c1ccccc1)c1ccccc1F)N1CCC(N2CCOCC2)CC1 (centres undefined)	none
C=CCn1nnc(NC(=O)c2ccccc2C)n1	none
O=C(NCC1CC1)c1coc(CN2CCN(C/C=C/c3ccccc3)CC2)n1	none
CCOc1cc(/C=C2\SC(=Nc3cccc(Cl)c3C)NC2=O)cc(Br)c1OC	none
CCOc1ccc(OCC)c(N2C(=O)NC(=O)/C(=C\c3ccc(OCC#N)cc3)C2=O)c1	none
OCc1ccccc1C#Cc1ccccc1	none
Cc1ccc(C2C3=C(CC(c4ccccc4Cl)CC3=O)OC(=N)C2C#N)cc1 (centres undefined)	none
CCc1cnc(NC(C)=O)s1	none
Cc1cc(N2CCOCC2)c2c(N)c(Br)cc(C)c2n1	none
COc1cncc(-c2cnn(CC(=O)Nc3ccnn3-c3ccccc3)c2)c1	none
Cc1cc(Br)ccc1NC(=O)CN1CCC(C)CC1	RBX1-CUL1 inh 98
CCOc1c(Br)cc(/C=C2/C(=O)N(c3cccc(C(=O)O)c3)N=C2C)cc1OC	RBX1-CUL1 inh 91
Cc1ccc(/C=C2\C(=O)NN(c3ccc(I)cc3)C2=O)cc1	RBX1-CUL1 inh 63
O=C(Nc1ccc2nc(SCC(=O)N3CCOCC3)sc2c1)c1cccc(Cl)c1	RBX1-CUL1 inh 58
CCN(CC1CCN(C2CCN(C)CC2)CC1)C(=O)c1ccc(C=O)cc1	none
O=C(COC(=O)c1ccc(C(O)c2ccccc2)cc1)c1ccccc1 (centres undefined)	RBX1-CUL1 inh 32
CCOc1ccccc1/C=C1\SC(=Nc2cccc(Cl)c2C)NC1=O	RBX1-CUL1 inh 26
CCOC(=O)C1C(c2ccc(Cl)cc2)NC(=O)N(C)C1(O)C(F)(F)F (centres undefined)	none
Cc1ccc(C(=O)O)cc1-c1ccc(CC2=NC(=O)N(c3ccc(Cl)cc3)C2=O)o1	RBX1-CUL1 inh 50
O=C1CC(=NCc2ccccc2)C(c2ccccc2)=NN1	none
COc1ccc2c(c1)Cc1sc(NC(=O)c3cccc(Br)c3)nc1-2	none
COc1ccc2c(c1)-c1nc(NC(=O)c3ccccc3F)sc1CC2	none
O=C(Cc1cccs1)Nc1ccccc1O	none
Cc1ccc2ccc(C(Nc3ccccn3)c3cccc(Cl)c3Cl)c(O)c2n1 (centres undefined)	none
CCOC(=O)c1ccc(N=C2NC(=O)/C(=C\c3cc(Br)ccc3OCC(=O)Nc3ccccc3OC)S2)cc1	none
CC(Nc1ccc(C(=O)N2CCC(Cn3cccn3)CC2)cn1)C1CC1 (centres undefined)	none
O=C(Nc1ccccc1C(=O)O)c1ccc(-c2ccc(Cl)cc2Cl)o1	none
CC(=O)c1c(O)ccc2c1[C@@H]1OC(=O)C[C@@H]1O2	RBX1-CUL1 inh 98
Cc1ccc(N2NC(=O)/C(=C/c3ccccc3OCc3ccccc3)C2=O)cc1Cl	none
CC1=NOC(=O)/C1=C\c1cccs1	none
Cc1nc(N2CCN(CCO)CC2)nc2c1C(=O)CC(c1cccc(Cl)c1)C2 (centres undefined)	none
O=C(O)c1ccccc1-c1occ(C(=O)c2cccs2)c1C(=O)O	none
O=C(O)CN1C(=O)/C(=C\c2cc(Cl)cc(Br)c2O)SC1=S	RBX1-CUL1 inh 81
Oc1ccccc1/C=N/N(Cc1ccccc1)Cc1ccccc1	none
CC1=NN(c2ccccc2)C(=O)C1c1ccccc1 (centres undefined)	none
O=C(C1CCCC1)N1CCN(S(=O)(=O)c2ccc(Cl)s2)CC1	none
CCOc1c(Br)cc(/C=C2\SC(=S)N(CC(=O)O)C2=O)cc1Br	none
CC(C)c1ccc(N2C(=O)/C(=C/c3ccc(Sc4ccccc4)o3)C(=O)NC2=S)cc1	RBX1-CUL1 inh 97.3
CCN(CC)CC(O)COc1cc(CN2CCN(C3CCCC3)C(=O)C2)ccc1OC (centres undefined)	none
O=C1COc2ccccc2N1CCCCN1CCN(c2ncccn2)CC1	none
CC(C)(C)C(=O)N1CCN(c2ccnc3cc(Cl)ccc23)CC1	none
Clc1nn2nnnc2c2ccccc12	RBX1-CUL1 inh 30
CCCCNC(=O)c1nnn(-c2cc(Cl)ccc2OC)c1C	none
CCOc1cc(C(=O)Nc2ccccc2Oc2ccccc2)cc(OCC)c1OCC	none
CCC(Oc1ccc(OC)cc1)C(=O)N1CCN(c2ccccc2F)CC1 (centres undefined)	none
N#CC1C(=NC(=O)Cc2ccccc2)c2ccccc2CC12CCCC2 (centres undefined)	none
Cc1ccccc1Cc1nnc2sc(C(C)C)nn12	none
CCOc1c(Br)cc(CO)cc1Br	none
COc1ccc(C(=O)Nc2ccc3nc(SCC(=O)N4CCOCC4)sc3c2)cc1	none
CCCOc1c(I)cc(C(=O)Nc2cccc(O)c2)cc1OCC	none
Cc1ccc2c(c1)C(=O)/C(=C/c1cccs1)CO2	RBX1-CUL1 inh 72.9
Cc1cc(/C=C2\C(=O)NC(=S)N(c3ccc(Cl)cc3)C2=O)c(C)n1-c1ccc(Cl)cc1	none
Cc1ccc(OCCCOc2c(Cl)cc(Cl)cc2/C=C2\C(=O)NN(c3ccccc3)C2=O)cc1	RBX1-CUL1 inh 77
CCN(c1ccccc1)S(=O)(=O)c1ccc2c(c1)C(=O)C(C(=O)NC1CCCCC1)C=N2 (centres undefined)	none
Cn1c(=O)n(C)c2cc(S(=O)(=O)NC3CCCC3)ccc21	none
COc1ccc2c(c1)Cc1sc(NC(=O)c3cccc(F)c3)nc1-2	none
CC(C)C1=NN2C(=N)/C(=C\c3cn(Cc4cccc5ccccc45)c4ccccc34)C(=O)N=C2S1	none
FC(F)(F)CCCn1ccc(-c2cccc(-c3cccnc3)c2)n1	none
O=S(=O)(Nc1ccc(F)c(F)c1)c1ccccc1	none
COc1ccc(C(=O)NC(=S)Nc2ccc(O)cc2)cc1	none
COc1cc(/C=C2\C(=O)NC(=S)N(c3ccccc3F)C2=O)c(Br)cc1O	none
Oc1ccc(/C=N/Nc2ncnc3nc[nH]c23)cc1O	none
CN(C)CCOc1ccc2c(c1)C(=O)c1ccccc1CS2	RBX1-CUL1 inh 101
CCCCn1c(CN2CCCC(CN3CCOCC3)C2)cnc1S(=O)(=O)CC (centres undefined)	none
C#CCOc1cc(Br)c(/C=C2/C(=O)N(c3cccc(C(=O)O)c3)N=C2c2ccccc2)cc1OC	RBX1-CUL1 inh 90
COc1ccc2c(c1O)SC(=O)C2	RBX1-CUL1 inh 106.0
O=C(N/N=C/c1cc([N+](=O)[O-])ccc1O)c1ccc(C(=O)N/N=C/c2cc([N+](=O)[O-])ccc2O)o1	RBX1-CUL1 inh 98
CN(C(=S)NC(=O)c1ccccc1Br)c1ccccc1	none
COc1cc(/C=C2\SC(=S)N(c3cccc(C(F)(F)F)c3)C2=O)ccc1OCC(=O)O	none
Cc1[nH][nH]c(=O)c1C(c1c(C)[nH][nH]c1=O)c1cn(C)c2ccccc12	RBX1-CUL1 inh 26
COc1cc(S(=O)(=O)NCc2cccs2)c(OC)cc1Cl	none
CC(/C=C/C(=O)c1ccc(C)cc1)=C\c1ccccc1	none
CC(C)c1ccc(/C=C/C(=O)NCc2ccc3c(c2)OCO3)cc1	none
O=C(N=Nc1c(O)n(Cc2cccc3ccccc23)c2ccccc12)c1cccs1	none
CCCn1cnnc1CNC(=O)Nc1nc(-c2ccccc2)ns1	none
Cc1ccc(N2C(=O)/C(=C\c3ccc(-c4ccc(Br)cc4[N+](=O)[O-])o3)C(=O)N(c3ccccc3)C2=S)cc1C	RBX1-CUL1 inh 56
CCOC(=O)c1ccc(-n2c(C)cc(CC3=NC(=O)N(c4ccccc4)C3=O)c2C)cc1	none
